Inconclusive results are not listed. A structure can be active in one record and inactive in another. Activity calls are given as the source filed them. Rule for the calls, unless noted: active = hit-call score of the fitted dose curve at least 0.9, where 1 is the maximum; inactive = score below 0.9.
What was measured:
[1] = ATG_TAL_CIS: Attagene CIS-FACTORIAL HepG2 Assay for human TAL Basal Promoter (AID 2282966); details: HepG2 Attagene cis-factorial TAL promoter reporter; actives raise or lower the signal;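 note: background control endpoint measuring basal TAL promoter reporter mRNA not a specific factor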
In short: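 Fluorescence of labelled reporter cDNA fragments, resolved by capillary electrophoresis, gave the readout. Human HepG2 liver cells carried transiently transfected cis-element reporter units and were treated for 24 hours; activity was fitted bidirectionally against DMSO.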

[2] = ATG_TGFb_CIS: Attagene CIS-FACTORIAL HepG2 Assay for human Transforming Growth Factor (TGF) (AID 2282967); details: HepG2 Attagene CIS TGFb reporter, mRNA transcription; actives raise or lower the signal
In short: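 After a 24-hour incubation with compound, transfected HepG2 cells were lysed for RNA; reporter cDNA was amplified, fluorescently end-labeled and separated by CE. DMSO served as baseline for bidirectional fits.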

[3] = ATG_VDRE_CIS: Attagene CIS-FACTORIAL HepG2 Assay for human Vitamin D Receptor Element (VDRE) (AID 2282968); details: HepG2 VDRE cis-reporter transcription, actives raise or lower the signal
In short: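 HepG2 cells transiently transfected with cis-element reporter units, dosed 24 h; reporter mRNA measured by RT-PCR, 6-FAM labeling, HpaI digestion and capillary electrophoresis. Activity fitted bidirectionally against DMSO baseline.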

[4] = target: Nuclear receptor subfamily 1 group I member 3 (Homo sapiens) (UniProt Q14994); experiment: ATG_CAR_TRANS: Attagene TRANS-FACTORIAL HepG2 Assay for human Constitutive Androstane Receptor (CAR) (AID 2282969; active = hit-call score of the fitted dose curve at least 0.9, where 1 is the maximum;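 note: activators raise reporter mRNA above DMSO so AC50 marks induction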); details: HepG2 Attagene TRANS-FACTORIAL CAR reporter
In short: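 HepG2 cells transiently transfected with multiplexed GAL4-UAS reporter units expressing chimeric NR-Gal4 proteins; compound exposure 24 h. Reporter mRNA measured by RT-PCR, 6-FAM labelling, HpaI digestion and capillary electrophoresis; gain-of-signal fitted against DMSO baseline.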

[5] = target: X-box-binding protein 1 (Homo sapiens) (UniProt P17861); experiment: ATG_Xbp1_CIS: Attagene CIS-FACTORIAL HepG2 Assay for human X-box Binding Protein 1 (XBP1) (AID 2282972); details: HepG2 XBP1 cis-element reporter, Attagene multiplex; actives raise or lower the signal
In short: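 HepG2, transient MRTU transfection (cis-promoter driven), 24 h compound exposure. Total RNA → oligo(dT) RT → PCR → 6-FAM labeling → HpaI cut → CE. Bidirectional fit vs DMSO.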

[6] = ATG_M_19_TRANS: Attagene TRANS-FACTORIAL HepG2 Assay for M19 Transcription Factor (Internal Marker) (AID 2282974; active = hit-call score of the fitted dose curve at least 0.9, where 1 is the maximum); details: HepG2 Attagene TRANS-FACTORIAL M19 internal marker reporter
In short: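 Using RT-PCR and capillary electrophoresis, reporter mRNA from transiently transfected human HepG2 cells was quantified following 24 h exposure; activity was fitted in the positive direction against DMSO.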

[7] = target: Oxysterols receptor LXR-beta (Homo sapiens) (UniProt P55055); experiment: ATG_LXRb_TRANS: Attagene TRANS-FACTORIAL HepG2 Assay for human Liver X Receptor beta (LXRb) (AID 2282981; active = hit-call score of the fitted dose curve at least 0.9, where 1 is the maximum); details: HepG2 Attagene TRANS GAL4-LXRb reporter, mRNA
In short: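 HepG2 cells transiently transfected with multiple reporter transcription units carrying chimeric NR-Gal4 proteins acting on GAL4-UAS reporters; compound exposure 24 h. Reporter mRNA quantified by RT-PCR, 6-FAM labelling, HpaI digestion and capillary electrophoresis; gain of signal versus DMSO.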

[8] = target: Hepatocyte nuclear factor 4-alpha (Homo sapiens) (UniProt P41235); experiment: ATG_HNF4a_TRANS: Attagene TRANS-FACTORIAL HepG2 Assay for human Hepatocyte Nuclear Factor 4 alpha (HNF4a) (AID 2282982; active = hit-call score of the fitted dose curve at least 0.9, where 1 is the maximum); details: HepG2 HNF4a transactivation reporter, mRNA readout
In short: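 HepG2 cells transiently transfected with multiplexed GAL4-UAS reporter units responsive to chimeric NR-GAL4 proteins; compound exposure 24 h. Reporter mRNA quantified by RT-PCR, 6-FAM labelling, HpaI digestion and capillary electrophoresis; gain of signal versus DMSO baseline.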

[9] = target: Transcriptional activator Myb (Homo sapiens) (UniProt P10242); experiment: ATG_Myb_CIS: Attagene CIS-FACTORIAL HepG2 Assay for human Myeloblastosis (Myb) Proto-Oncogene Transcription Factor (AID 2282986); details: HepG2 Attagene CIS-FACTORIAL Myb reporter transcription; actives raise or lower the signal
In short: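 In this HepG2 transient-transfection format, cis-regulated reporter mRNA is quantified 24 h post-dosing by RT-PCR with capillary electrophoresis, fitted bidirectionally to DMSO baseline.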

[10] = target: Nuclear respiratory factor 1 (Homo sapiens) (UniProt Q16656); experiment: ATG_NRF1_CIS: Attagene CIS-FACTORIAL HepG2 Assay for human Nuclear Respiratory Factor 1 (NRF1) Orphan Gene (AID 2282987); details: HepG2 NRF1 cis-element reporter, Attagene multiplex; actives raise or lower the signal
In short: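 Using DMSO as baseline, gain- or loss-of-signal was fitted for reporter mRNA levels in HepG2 cells transiently transfected with cis-regulated reporter units. Samples were taken 24 h after dosing and read by RT-PCR with capillary electrophoresis.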

[11] = ATG_GAL4_TRANS: Attagene TRANS-FACTORIAL HepG2 Assay for GAL4 (Internal Marker) (AID 2282976; active = hit-call score of the fitted dose curve at least 0.9, where 1 is the maximum); details: HepG2 Attagene TRANS GAL4 internal marker reporter
In short: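 First, HepG2 cells were transfected with reporter units under GAL4-UAS control. Next, they were treated with chemical for 24 h. Finally, RNA was reverse-transcribed, PCR-amplified, FAM-labelled and resolved by capillary electrophoresis, with induction scored against DMSO.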

[12] = target: Estrogen-related receptor gamma (Homo sapiens) (UniProt P62508); experiment: ATG_ERRg_TRANS: Attagene TRANS-FACTORIAL HepG2 Assay for human Estrogen-Related Receptor gamma (ERRg) (AID 2282977; active = hit-call score of the fitted dose curve at least 0.9, where 1 is the maximum;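 note: hits increase reporter signal over DMSO so potencies reflect activators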); details: HepG2 Attagene TRANS reporter, ERRg transactivation
In short: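 HepG2 cells transiently transfected with multiplexed GAL4-UAS reporter units and chimeric NR-Gal4 constructs were exposed to test chemicals for 24 h. Reporter mRNA was measured by RT-PCR, 6-FAM primer extension, HpaI digestion and capillary electrophoresis; gain-of-signal versus DMSO.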

[13] = target: Oxysterols receptor LXR-alpha (Homo sapiens) (UniProt Q13133); experiment: ATG_LXRa_TRANS: Attagene TRANS-FACTORIAL HepG2 Assay for human Liver X Receptor alpha (LXRa) (AID 2282980; active = hit-call score of the fitted dose curve at least 0.9, where 1 is the maximum); details: HepG2 Attagene TRANS reporter, LXRa transactivation
In short: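 Transfect HepG2 with GAL4-UAS multiplex reporter constructs (TRANS format, chimeric receptor-GAL4); treat 24 h; extract RNA, reverse-transcribe, PCR-amplify, FAM-label, HpaI-digest; resolve fragments by capillary electrophoresis. Upward response vs DMSO.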

[14] = ATG_M_06_TRANS: Attagene TRANS-FACTORIAL HepG2 Assay for M06 Transcription Factor (Internal Marker) (AID 2282983; active = hit-call score of the fitted dose curve at least 0.9, where 1 is the maximum;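 note: reporter transcript level by RT-PCR then capillary electrophoresis fluorescence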); details: HepG2 Attagene TRANS M06 internal marker reporter
In short: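 Transfect HepG2 with MRTUs → dose compounds 24 h → isolate RNA, oligo(dT) RT → PCR with reporter primers → 6-FAM primer extension → HpaI digest → CE fragment analysis. Positive direction vs DMSO.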

[15] = target: Estrogen receptor (Homo sapiens) (UniProt P03372); experiment: ATG_ERa_TRANS: Attagene TRANS-FACTORIAL HepG2 Assay for human Estrogen Receptor alpha (ERa) (AID 2282970; active = hit-call score of the fitted dose curve at least 0.9, where 1 is the maximum); details: HepG2 Attagene TRANS ERa GAL4 reporter, mRNA
In short: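 Human liver HepG2, transient transfection of multiple GAL4-UAS reporter units; TRANS format (exogenous NR-Gal4 chimera). 24 h dosing. Readout: reporter mRNA, RT-PCR, 6-FAM primer extension, HpaI digest, capillary electrophoresis. Positive direction vs DMSO.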

[16] = target: Steroid hormone receptor ERR1 (Homo sapiens) (UniProt P11474); experiment: ATG_ERRa_TRANS: Attagene TRANS-FACTORIAL HepG2 Assay for human Estrogen-Related Receptor alpha (ERRa) (AID 2282971; active = hit-call score of the fitted dose curve at least 0.9, where 1 is the maximum); details: HepG2 Attagene TRANS reporter, ERRa transactivation
In short: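 Reporter transcript induction was quantified by RT-PCR and capillary electrophoresis of FAM-labelled, HpaI-cut products after 24 h treatment of HepG2 cells carrying transiently transfected GAL4-UAS reporter units and an exogenous ERRa-Gal4 fusion; activity scored as increase over DMSO.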

[17] = ATG_M_32_TRANS: Attagene TRANS-FACTORIAL HepG2 Assay for M32 Transcription Factor (Internal Marker) (AID 2282984; active = hit-call score of the fitted dose curve at least 0.9, where 1 is the maximum;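 note: transcript level of a background control reporter unit measured by RT-PCR and capillary electrophoresis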); details: HepG2 Attagene TRANS M32 internal marker reporter
In short: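 HepG2 cells transiently transfected with multiple GAL4-UAS reporter transcription units, dosed for 24 hours; reporter mRNA quantified by RT-PCR, 6-FAM primer extension, HpaI digestion and capillary electrophoresis. Gain-of-signal fitted versus DMSO baseline; internal background-control marker.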

[18] = target: Nuclear receptor subfamily 4 group A member 2 (Homo sapiens) (UniProt P43354); experiment: ATG_NURR1_TRANS: Attagene TRANS-FACTORIAL HepG2 Assay for human Nuclear Receptor Related Protein 1 (NURR1) (AID 2282985; active = hit-call score of the fitted dose curve at least 0.9, where 1 is the maximum); details: HepG2 Attagene TRANS reporter, mRNA readout
In short: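 HepG2 cells transiently transfected with GAL4-UAS reporter units and chimeric NR-Gal4 constructs; chemical exposure 24 h. Reporter mRNA quantified by RT-PCR, fluorescent labelling and capillary electrophoresis; gain of signal fitted relative to DMSO baseline.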

[19] = target: Bile acid receptor (Homo sapiens) (UniProt Q96RI1); experiment: ATG_FXR_TRANS: Attagene TRANS-FACTORIAL HepG2 Assay for Farnesoid X Receptor (FXR) (AID 2282979; active = hit-call score of the fitted dose curve at least 0.9, where 1 is the maximum;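 note: hits raise reporter mRNA above DMSO so AC50 marks FXR activation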); details: HepG2 Attagene TRANS FXR-GAL4 reporter transcription
In short: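 Transient transfection of HepG2 with multiplexed GAL4-UAS reporter units; exogenous FXR-GAL4 chimera. Dose 24 h → TriZol RNA → oligo(dT) RT → PCR, 6-FAM primer extension, HpaI cut → CE. Gain vs DMSO.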

Measured: AC50

Sequence of Oxysterols receptor LXR-alpha (Homo sapiens) (Q13133 whole entry, looked up, the tested form may be a part): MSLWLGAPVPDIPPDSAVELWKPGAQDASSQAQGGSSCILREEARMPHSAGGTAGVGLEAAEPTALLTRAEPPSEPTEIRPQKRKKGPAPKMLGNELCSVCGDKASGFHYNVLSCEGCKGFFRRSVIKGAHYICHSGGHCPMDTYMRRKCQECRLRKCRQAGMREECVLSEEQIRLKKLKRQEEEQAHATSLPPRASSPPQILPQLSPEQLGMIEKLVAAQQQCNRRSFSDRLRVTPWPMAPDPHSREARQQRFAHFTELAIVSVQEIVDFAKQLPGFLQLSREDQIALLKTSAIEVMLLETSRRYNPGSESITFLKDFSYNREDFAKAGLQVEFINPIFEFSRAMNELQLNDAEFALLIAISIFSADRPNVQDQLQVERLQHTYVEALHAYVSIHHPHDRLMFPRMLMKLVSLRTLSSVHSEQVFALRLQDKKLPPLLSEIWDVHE
Sequence of Nuclear receptor subfamily 1 group I member 3 (Homo sapiens) (Q14994 whole entry, looked up, the tested form may be a part): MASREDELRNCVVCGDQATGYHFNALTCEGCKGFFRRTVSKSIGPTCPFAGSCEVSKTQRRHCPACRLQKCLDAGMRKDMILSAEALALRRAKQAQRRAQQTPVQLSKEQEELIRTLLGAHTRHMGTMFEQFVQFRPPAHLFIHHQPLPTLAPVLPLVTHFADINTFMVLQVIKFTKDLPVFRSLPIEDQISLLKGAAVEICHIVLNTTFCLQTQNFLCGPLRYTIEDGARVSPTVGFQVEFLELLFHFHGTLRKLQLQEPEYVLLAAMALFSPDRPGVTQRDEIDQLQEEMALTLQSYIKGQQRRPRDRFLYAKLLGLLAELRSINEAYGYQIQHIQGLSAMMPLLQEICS
Sequence of Transcriptional activator Myb (Homo sapiens) (P10242 whole entry, looked up): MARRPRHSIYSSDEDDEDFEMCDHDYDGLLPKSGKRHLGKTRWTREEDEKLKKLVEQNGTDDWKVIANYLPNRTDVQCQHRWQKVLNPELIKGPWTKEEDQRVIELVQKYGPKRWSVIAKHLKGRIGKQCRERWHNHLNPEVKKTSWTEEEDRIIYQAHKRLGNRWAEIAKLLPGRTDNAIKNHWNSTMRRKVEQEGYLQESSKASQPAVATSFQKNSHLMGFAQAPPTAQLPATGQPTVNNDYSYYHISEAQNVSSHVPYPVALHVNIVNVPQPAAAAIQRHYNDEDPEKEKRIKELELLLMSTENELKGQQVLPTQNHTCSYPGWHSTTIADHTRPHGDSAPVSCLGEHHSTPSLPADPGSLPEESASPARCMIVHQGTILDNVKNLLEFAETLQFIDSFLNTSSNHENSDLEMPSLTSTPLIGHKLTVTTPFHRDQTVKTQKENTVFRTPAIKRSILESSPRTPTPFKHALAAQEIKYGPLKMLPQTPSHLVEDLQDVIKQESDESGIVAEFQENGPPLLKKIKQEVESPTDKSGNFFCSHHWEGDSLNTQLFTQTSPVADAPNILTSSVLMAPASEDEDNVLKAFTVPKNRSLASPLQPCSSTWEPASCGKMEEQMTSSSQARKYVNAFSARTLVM
Sequence of Estrogen receptor (Homo sapiens) (P03372 whole entry, looked up, the tested form may be a part): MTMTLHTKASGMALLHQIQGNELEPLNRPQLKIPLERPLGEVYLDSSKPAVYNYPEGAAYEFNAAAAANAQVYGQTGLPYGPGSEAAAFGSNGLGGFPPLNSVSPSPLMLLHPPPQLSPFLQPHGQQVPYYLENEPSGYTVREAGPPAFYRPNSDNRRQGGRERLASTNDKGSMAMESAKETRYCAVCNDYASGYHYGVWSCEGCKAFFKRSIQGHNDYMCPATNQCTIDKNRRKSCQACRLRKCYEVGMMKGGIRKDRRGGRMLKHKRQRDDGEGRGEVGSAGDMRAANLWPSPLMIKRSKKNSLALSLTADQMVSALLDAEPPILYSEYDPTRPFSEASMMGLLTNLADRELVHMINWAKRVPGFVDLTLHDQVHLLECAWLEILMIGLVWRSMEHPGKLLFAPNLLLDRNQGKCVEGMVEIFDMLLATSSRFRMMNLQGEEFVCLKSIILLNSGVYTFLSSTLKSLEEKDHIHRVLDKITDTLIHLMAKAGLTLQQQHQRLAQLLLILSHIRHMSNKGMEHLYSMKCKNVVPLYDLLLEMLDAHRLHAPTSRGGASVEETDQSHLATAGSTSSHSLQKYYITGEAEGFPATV
Sequence of Bile acid receptor (Homo sapiens) (Q96RI1 whole entry, looked up, the tested form may be a part): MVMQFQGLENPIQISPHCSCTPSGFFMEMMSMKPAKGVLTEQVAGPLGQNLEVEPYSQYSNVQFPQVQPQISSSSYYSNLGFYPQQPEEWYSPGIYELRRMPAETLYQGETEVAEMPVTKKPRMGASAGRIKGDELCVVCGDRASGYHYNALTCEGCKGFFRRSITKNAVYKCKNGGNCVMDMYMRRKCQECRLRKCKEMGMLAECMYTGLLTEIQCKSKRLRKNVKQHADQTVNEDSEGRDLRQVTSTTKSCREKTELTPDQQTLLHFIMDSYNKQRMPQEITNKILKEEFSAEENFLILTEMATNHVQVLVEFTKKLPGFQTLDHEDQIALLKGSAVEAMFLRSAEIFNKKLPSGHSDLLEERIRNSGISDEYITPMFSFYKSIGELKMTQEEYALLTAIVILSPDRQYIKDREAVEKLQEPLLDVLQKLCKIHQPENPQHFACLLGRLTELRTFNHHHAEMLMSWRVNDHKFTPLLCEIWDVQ
Sequence of Hepatocyte nuclear factor 4-alpha (Homo sapiens) (P41235 whole entry, looked up, the tested form may be a part): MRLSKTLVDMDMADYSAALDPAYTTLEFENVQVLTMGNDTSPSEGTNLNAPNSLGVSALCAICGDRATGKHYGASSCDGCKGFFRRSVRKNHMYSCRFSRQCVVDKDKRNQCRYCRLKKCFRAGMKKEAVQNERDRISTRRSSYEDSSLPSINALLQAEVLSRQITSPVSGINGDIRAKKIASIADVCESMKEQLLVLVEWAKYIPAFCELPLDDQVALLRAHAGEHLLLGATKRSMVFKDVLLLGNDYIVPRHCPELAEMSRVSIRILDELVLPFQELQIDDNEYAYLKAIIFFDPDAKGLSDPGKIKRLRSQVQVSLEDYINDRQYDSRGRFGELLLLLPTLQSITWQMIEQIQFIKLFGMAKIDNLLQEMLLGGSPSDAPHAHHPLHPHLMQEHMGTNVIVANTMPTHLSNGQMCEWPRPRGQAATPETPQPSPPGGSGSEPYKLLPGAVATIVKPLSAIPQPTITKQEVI
Sequence of Nuclear receptor subfamily 4 group A member 2 (Homo sapiens) (P43354 whole entry, looked up, the tested form may be a part): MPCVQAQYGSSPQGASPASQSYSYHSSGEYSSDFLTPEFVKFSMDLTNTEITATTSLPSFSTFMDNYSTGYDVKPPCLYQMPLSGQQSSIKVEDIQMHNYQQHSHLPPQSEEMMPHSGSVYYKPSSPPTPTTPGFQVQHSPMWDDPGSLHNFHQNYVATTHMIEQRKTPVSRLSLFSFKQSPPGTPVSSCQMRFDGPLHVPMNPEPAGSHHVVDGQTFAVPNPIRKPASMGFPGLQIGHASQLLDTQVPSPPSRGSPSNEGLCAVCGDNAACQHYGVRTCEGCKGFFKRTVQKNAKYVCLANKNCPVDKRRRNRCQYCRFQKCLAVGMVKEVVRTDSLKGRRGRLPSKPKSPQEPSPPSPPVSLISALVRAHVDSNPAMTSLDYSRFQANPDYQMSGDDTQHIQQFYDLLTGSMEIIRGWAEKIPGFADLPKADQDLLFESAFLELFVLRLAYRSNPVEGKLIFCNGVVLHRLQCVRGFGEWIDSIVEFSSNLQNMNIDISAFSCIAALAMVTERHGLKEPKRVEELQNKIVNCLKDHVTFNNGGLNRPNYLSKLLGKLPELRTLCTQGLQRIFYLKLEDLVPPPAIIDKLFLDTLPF
Sequence of Oxysterols receptor LXR-beta (Homo sapiens) (P55055 whole entry, looked up, the tested form may be a part): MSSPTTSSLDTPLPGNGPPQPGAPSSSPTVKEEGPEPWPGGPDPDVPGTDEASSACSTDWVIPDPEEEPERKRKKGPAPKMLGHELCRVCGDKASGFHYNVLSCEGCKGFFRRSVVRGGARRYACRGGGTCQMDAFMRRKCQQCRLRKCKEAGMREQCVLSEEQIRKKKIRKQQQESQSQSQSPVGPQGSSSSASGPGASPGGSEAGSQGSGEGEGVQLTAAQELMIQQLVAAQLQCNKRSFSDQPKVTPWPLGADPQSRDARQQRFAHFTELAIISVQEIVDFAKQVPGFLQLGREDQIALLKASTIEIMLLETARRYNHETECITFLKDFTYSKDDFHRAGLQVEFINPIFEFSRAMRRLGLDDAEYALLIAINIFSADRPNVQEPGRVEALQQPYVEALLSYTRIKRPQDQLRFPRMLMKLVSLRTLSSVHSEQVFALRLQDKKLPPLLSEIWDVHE
Sequence of X-box-binding protein 1 (Homo sapiens) (P17861 whole entry, looked up): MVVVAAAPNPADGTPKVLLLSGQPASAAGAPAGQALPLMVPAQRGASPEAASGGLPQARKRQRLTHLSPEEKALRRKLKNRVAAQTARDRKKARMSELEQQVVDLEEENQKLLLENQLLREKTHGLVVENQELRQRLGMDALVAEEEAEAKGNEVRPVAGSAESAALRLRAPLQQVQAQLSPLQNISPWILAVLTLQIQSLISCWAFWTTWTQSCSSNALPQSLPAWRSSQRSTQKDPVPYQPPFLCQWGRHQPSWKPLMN
Sequence of Nuclear respiratory factor 1 (Homo sapiens) (Q16656 whole entry, looked up): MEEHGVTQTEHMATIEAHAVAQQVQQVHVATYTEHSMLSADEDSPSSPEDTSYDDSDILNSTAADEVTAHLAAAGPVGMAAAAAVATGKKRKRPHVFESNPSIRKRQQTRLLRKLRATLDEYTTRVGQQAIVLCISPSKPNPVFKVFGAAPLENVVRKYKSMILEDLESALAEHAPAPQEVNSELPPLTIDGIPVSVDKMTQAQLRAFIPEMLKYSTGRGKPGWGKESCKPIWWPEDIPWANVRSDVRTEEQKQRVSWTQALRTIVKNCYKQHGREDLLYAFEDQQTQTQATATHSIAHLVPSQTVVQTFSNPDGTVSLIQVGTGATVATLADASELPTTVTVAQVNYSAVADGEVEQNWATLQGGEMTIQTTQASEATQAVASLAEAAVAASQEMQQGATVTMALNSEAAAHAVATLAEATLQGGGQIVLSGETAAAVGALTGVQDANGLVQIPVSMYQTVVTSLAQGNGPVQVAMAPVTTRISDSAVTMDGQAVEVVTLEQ

C=CCCCCCCCCCCCC
inactive: [1] | [2] | [3] | [4] | [5] | [6] | [7] | [8] | [9] | [10]

S=c1[nH]c2ccccc2s1
inactive: [1] | [2] | [3] | [4] | [5] | [11] | [12] | [13] | [8] | [14] | [9] | [10]

O=C1CCCCC1
inactive: [1] | [2] | [3] | [4] | [15] | [16] | [5] | [11] | [8] | [14] | [17] | [18] | [9] | [10]

O=C(NS(=O)(=O)/C=C/c1cccs1)c1ccc(F)cc1Br
inactive: [1] | [2] | [3] | [4] | [15] | [5] | [6] | [11] | [13] | [17] | [9] | [10]

O=NO
inactive: [1] | [2] | [3] | [4] | [5] | [11] | [8] | [14] | [17] | [9] | [10]

OCC(CO)n1cnc(-c2ccc(F)cc2)c1-c1ccnc(Oc2ccccc2)n1
inactive: [1] | [2] | [3] | [4] | [5] | [6] | [7] | [14] | [9] | [10]

CC1=C(C)S(=O)(=O)CCS1(=O)=O
inactive: [1] | [2] | [3] | [4] | [15] | [5] | [14] | [9] | [10]

CC(COCC(C)OC(=O)c1ccccc1)OC(=O)c1ccccc1 (stereo not given)
inactive: [1] | [2] | [3] | [4] | [16] | [5] | [12] | [19] | [8] | [14] | [9] | [10]

CCCCCCC(C=O)=Cc1ccccc1
active: [5] 60 µM
inactive: [1] | [2] | [3] | [4] | [5] | [6] | [11] | [19] | [13] | [7] | [8] | [14] | [17] | [9] | [10]

Cc1cn([C@H]2C=C[C@@H](CO)O2)c(=O)[nH]c1=O
inactive: [1] | [2] | [3] | [4] | [5] | [6] | [18] | [9] | [10]

Reference: PubChem BioAssay (EPA / NIEHS)
